Experimental data reported in the supplement of paper PMC10849652.
About 8,800 targets were measured; listed, in parts, are those with a hit and a random draw of the rest. About 0.5% of all pairs of compound and target were hits. Unmarked numbers belong to inactive results.

Columns and labels:
Experiment in all cases: log2 fold change, soluble protein after heating vs DMSO (PISA); higher = thermal stabilisation; K562 lysate, 10 uM; active = over 0.2 and 3.5 SD of the protein, either way, in both replicates (recomputed)
[1] = compound: C#Cc1cccc(Nc2ncnc3cc(OCCOC)c(OCCOC)cc23)c1 [erlotinib]
Summary of the method: (§1)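 Soluble protein was defined as the supernatant remaining after 21,000xg for 90 min, following pooling of heated aliquots and adjustment to 0.5% NP-40 at 4°C. Before that, crude K562 extract at 1 mg/mL protein in PBS pH 7.4 with 1 mM MgCl2 was treated with 10 μM compound for 30 min and heated for 3 min across 48°C-58°C. Quantification used TMTpro 16plex LC-MS/MS with channel sums equalised, and values are log-two fold changes in thermal stability relative to solvent controls from duplicates.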

[2] = compound: C/C(=N\NC(=O)C1=CC(=CC=C1)S(=O)(=O)N2CCOCC2)/C3=C(C=CC(=C3)Cl)O
Summary of the method: as §1

[3] = compound: C1=CC(=CC=C1C2=NC3=C(N2)C=C(C=C3)C(=O)N)OC4=CC=C(C=C4)Cl
Summary of the method: as §1

[4] = compound: C1=CC2=C(C=CC(=C2)/C=C\3/C(=O)NC(=NCC4=CC=CS4)S3)N=C1
Summary of the method: as §1

[5] = compound: C1=CC2=NC=CN=C2C=C1/C=C/3\C(=O)NC(=O)S3
Summary of the method: as §1

[6] = compound: C1=CC=C(C=C1)C2=NC(=C(N2)C3=CC=NC=C3)C4=CC(=C(C=C4)Cl)O
Summary of the method: as §1

[7] = compound: C1=CC=C2C(=C1)C3=NNC4=CC=CC(=C43)C2=O
Summary of the method: as §1

[8] = compound: C1CCN(C1)C(=O)NC2=CC=CC(=C2)NC3=NC=C(C(=N3)NCCC4=CN=CN4)Br
Summary of the method: as §1

[9] = compound: C1CN(CCC1(CC2=CC=C(C=C2)Cl)N)C3=NC=NC4=C3C=CN4
Summary of the method: as §1

[10] = compound: C1COCCN1CCN2C3=CC=CC=C3N=C2NC(=O)C4=CC(=CC=C4)[N+](=O)[O-] [IRAK-1-4 Inhibitor I]
Summary of the method: as §1

[11] = compound: C=CC(=O)N1CCC[C@@H](n2nc(-c3ccc(Oc4ccccc4)cc3)c3c(N)ncnc32)C1 [ibrutinib]
Summary of the method: as §1

[12] = compound: CC(=O)c1cnc2ccc(-c3cc(Cl)c(O)c(Cl)c3)nc2c1N[C@H]1CC[C@H](CN(C)C)CC1
Summary of the method: as §1

[13] = compound: CC(C)(C)Cn1c(N)nc2ccc(-c3[nH]c(C(C)(C)C)nc3-c3ccc(F)cc3)nc21 [ralimetinib]
Summary of the method: as §1

[14] = compound: CC(C)(O)CC(=O)NCCn1ccc2ncnc(Nc3ccc(Oc4cccc(C(F)(F)F)c4)c(Cl)c3)c21
Summary of the method: as §1

[15] = compound: CC(C)C1=C2N=C(C=C(N2N=C1)NCC3=CC=CC=C3)NCCCCCCN
Summary of the method: as §1

[16] = compound: CC1=C(C(CC(=O)N1)C2=CC=C(C=C2)C(F)(F)F)C(=O)NC3=C(C=C4C(=C3)C=NN4)F
Summary of the method: as §1

[17] = compound: CC1=C(C2=C(C=C1)C(=O)C3=CC=CC=C3N2CCCN)C
Summary of the method: as §1

[18] = compound: CC1=C(C=C(C=C1)NC(=O)C2=CC(=CC=C2)C(C)(C)C#N)NC3=CC4=C(C=C3)N=CN(C4=O)C
Summary of the method: as §1

[19] = compound: CC1=C(C=C(C=C1)NC(=O)C2=CC(=CC=C2)N(C)C)NC(=O)C3=CC=C(C=C3)O
Summary of the method: as §1

[20] = compound: CC1=CC=C(C=C1)SC2=C3C=C(SC3=CN=C2)C(=O)N
Summary of the method: as §1

Chain of UniProt Q9UGJ1 (Q9UGJ1 whole entry, looked up): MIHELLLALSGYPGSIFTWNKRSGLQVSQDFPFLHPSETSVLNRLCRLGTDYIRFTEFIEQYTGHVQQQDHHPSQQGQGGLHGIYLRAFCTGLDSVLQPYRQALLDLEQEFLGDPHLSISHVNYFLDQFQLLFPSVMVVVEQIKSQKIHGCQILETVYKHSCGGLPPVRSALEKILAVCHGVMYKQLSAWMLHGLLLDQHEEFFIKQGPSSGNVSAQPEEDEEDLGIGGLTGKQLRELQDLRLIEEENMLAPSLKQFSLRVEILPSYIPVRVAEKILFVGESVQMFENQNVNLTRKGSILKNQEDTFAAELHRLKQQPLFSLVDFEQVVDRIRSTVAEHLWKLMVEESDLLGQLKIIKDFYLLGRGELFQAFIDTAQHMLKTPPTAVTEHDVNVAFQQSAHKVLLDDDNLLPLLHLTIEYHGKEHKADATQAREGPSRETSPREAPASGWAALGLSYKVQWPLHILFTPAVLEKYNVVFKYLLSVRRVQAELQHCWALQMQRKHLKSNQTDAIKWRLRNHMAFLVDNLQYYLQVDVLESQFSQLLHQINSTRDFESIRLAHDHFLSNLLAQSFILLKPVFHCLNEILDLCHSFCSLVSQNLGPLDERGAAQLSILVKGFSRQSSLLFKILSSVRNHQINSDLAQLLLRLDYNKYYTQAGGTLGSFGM
Chain of UniProt A6NFQ2 (A6NFQ2 whole entry, looked up): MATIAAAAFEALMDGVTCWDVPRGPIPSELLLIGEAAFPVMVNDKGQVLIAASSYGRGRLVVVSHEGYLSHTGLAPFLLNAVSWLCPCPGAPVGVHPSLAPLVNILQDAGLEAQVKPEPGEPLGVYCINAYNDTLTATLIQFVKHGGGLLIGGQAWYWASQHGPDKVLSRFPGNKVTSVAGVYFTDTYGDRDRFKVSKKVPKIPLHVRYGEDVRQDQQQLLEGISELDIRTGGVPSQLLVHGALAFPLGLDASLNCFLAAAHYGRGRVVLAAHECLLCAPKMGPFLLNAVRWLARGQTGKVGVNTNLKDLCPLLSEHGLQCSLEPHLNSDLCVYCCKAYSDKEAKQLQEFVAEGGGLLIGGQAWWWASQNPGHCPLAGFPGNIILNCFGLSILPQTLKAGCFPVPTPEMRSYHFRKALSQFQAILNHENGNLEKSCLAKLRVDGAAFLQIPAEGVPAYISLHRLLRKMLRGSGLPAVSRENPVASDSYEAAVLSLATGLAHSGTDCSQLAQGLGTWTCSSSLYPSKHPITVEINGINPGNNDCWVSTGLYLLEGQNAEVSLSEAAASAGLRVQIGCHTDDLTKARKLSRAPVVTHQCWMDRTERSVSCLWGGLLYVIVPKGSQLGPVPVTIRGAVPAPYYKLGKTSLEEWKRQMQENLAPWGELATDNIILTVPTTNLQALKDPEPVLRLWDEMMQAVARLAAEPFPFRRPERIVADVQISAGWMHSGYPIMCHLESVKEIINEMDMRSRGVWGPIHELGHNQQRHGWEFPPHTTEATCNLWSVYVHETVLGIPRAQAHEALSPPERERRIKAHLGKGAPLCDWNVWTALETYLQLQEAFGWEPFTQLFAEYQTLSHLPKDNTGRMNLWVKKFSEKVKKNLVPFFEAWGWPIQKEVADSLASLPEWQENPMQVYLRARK
Chain of UniProt Q9BSJ2 (Q9BSJ2 whole entry, looked up): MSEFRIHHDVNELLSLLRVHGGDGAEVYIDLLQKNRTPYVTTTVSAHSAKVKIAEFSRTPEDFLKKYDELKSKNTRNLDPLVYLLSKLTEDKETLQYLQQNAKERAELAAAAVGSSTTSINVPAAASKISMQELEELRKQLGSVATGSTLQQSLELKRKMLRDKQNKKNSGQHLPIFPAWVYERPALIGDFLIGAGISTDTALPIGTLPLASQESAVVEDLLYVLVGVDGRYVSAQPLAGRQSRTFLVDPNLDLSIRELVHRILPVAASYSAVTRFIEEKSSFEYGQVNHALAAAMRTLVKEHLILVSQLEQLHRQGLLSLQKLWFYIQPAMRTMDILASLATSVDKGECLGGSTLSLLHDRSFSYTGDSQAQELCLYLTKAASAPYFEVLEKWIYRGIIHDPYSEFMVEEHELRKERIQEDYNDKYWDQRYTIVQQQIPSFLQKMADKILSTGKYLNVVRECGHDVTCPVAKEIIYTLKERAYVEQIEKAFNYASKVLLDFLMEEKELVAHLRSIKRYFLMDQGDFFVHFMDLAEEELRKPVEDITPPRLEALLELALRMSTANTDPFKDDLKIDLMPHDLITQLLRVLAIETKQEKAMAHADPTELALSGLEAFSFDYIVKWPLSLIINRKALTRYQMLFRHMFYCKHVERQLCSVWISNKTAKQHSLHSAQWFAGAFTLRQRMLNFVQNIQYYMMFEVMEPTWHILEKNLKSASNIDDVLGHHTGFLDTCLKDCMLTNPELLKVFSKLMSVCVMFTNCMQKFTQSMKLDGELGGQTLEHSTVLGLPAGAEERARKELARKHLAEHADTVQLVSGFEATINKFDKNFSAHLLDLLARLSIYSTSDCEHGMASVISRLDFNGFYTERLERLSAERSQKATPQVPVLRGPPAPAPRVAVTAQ
Chain of UniProt Q9NX07 (Q9NX07 whole entry, looked up): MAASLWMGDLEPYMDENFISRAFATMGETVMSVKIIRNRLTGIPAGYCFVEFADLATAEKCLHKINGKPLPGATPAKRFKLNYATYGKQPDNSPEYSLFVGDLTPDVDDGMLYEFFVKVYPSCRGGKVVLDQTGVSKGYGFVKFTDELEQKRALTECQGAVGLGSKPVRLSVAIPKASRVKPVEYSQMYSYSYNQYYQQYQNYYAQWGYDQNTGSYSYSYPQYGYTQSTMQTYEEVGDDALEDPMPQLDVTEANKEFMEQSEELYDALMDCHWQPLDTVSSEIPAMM
Chain of UniProt Q7Z3V4 (Q7Z3V4 whole entry, looked up): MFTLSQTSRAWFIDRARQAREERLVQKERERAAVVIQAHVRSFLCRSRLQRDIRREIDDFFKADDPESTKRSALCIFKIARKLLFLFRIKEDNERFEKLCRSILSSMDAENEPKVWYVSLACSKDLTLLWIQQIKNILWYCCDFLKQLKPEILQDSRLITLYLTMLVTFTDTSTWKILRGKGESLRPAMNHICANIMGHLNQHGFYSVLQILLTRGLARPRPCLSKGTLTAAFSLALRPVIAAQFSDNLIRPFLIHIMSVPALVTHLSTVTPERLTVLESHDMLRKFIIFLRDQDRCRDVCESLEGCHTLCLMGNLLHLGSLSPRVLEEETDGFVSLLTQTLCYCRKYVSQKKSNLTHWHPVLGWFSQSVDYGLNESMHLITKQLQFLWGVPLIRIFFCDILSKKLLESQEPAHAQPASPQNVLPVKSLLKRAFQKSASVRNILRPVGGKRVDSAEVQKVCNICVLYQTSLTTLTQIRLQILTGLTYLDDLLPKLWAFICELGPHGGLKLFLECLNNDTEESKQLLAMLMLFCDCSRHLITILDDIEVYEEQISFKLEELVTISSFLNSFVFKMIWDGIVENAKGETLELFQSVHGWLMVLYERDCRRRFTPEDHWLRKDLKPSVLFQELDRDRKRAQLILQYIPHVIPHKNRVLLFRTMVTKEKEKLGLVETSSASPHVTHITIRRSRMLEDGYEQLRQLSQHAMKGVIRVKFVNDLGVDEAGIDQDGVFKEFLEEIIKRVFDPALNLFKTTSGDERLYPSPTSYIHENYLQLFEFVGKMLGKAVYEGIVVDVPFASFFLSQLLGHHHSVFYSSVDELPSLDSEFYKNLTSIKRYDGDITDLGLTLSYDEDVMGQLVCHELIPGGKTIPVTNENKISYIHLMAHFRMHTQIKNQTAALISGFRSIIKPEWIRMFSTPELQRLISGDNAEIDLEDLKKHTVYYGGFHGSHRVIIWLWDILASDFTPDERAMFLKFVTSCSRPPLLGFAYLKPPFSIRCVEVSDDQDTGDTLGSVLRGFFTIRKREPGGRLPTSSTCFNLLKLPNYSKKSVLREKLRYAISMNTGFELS
Chain of UniProt Q53H54 (Q53H54 whole entry, looked up): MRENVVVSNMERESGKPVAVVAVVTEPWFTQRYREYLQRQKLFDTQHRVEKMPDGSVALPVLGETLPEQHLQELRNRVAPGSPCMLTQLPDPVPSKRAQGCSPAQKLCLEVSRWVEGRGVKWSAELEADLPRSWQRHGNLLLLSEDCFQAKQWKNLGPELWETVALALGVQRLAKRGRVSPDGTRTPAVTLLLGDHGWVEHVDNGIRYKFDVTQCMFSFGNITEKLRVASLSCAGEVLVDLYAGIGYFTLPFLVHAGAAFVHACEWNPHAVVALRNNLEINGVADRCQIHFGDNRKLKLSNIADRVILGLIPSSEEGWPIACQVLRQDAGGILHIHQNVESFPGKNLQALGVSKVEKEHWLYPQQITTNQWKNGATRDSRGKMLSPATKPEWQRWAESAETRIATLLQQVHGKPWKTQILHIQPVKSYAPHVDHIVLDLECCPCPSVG
Chain of UniProt Q14258 (Q14258 whole entry, looked up): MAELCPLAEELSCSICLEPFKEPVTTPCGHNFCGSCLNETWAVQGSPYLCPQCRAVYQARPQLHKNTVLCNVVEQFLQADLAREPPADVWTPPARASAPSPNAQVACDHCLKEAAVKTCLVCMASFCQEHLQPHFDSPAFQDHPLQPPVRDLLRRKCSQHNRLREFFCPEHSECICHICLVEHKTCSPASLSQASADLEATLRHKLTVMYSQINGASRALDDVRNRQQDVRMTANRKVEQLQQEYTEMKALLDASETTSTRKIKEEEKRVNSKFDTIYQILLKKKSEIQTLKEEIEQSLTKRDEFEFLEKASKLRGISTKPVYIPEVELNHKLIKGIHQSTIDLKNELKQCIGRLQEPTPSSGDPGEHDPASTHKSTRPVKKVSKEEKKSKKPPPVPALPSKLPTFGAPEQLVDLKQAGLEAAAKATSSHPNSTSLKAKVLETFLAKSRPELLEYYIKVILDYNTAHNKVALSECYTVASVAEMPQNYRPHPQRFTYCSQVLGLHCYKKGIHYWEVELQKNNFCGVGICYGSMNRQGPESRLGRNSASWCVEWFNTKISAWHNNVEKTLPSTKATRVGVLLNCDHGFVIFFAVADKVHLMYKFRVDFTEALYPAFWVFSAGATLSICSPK

Target	log2 fold change [1]	log2 fold change [2]	log2 fold change [3]	log2 fold change [4]	log2 fold change [5]	log2 fold change [6]	log2 fold change [7]	log2 fold change [8]	log2 fold change [9]	log2 fold change [10]	log2 fold change [11]	log2 fold change [12]	log2 fold change [13]	log2 fold change [14]	log2 fold change [15]	log2 fold change [16]	log2 fold change [17]	log2 fold change [18]	log2 fold change [19]	log2 fold change [20]
TUBGCP4 (UniProt Q9UGJ1)	-0.017	-0.017	-0.007	0.015	-0.018	-0.01	-0.028	0.133	0.045	0.052	0	-0.051	0.052	-0.037	0	0.021	-0.048	-0.002	0.05	0.043
TJP1 isoform 2 (UniProt Q07157)	-0.002	0	0.037	-0.007	-0.082	-0.018	-0.041	-0.075	0.039	0.015	0.019	-0.001	-0.007	-0.041	0.036	0.002	-0.025	0.015	0.016	-0.014
TRIM33 (UniProt H0Y612)	-0.006	-0.002	0.05	-0.126	-0.071	-0.01	-0.009	-0.065	-0.023	0.176	0.016	-0.003	0.135	-0.084	0.068	-0.099	-0.004	-0.031	-0.009	-0.012
TMPO (UniProt P42167)	-0.016	0.021	-0.021	-0.027	0.014	-0.029	-0.073	-0.019	-0.032	-0.002	-0.003	0.009	0.018	-0.001	-0.044	0.006	0.005	-0.043	-0.006	-0.064
UBXN6 (UniProt Q9BZV1)	-0.02	0.001	0.001	-0.024	0.006	0.036	-0.073	0	-0.005	-0.007	0.046	0.174	0.037	-0.012	0.019	0.121	-0.059	-0.038	0.031	0.041
UBE3B (UniProt Q7Z3V4)	-0.14	-0.218	-0.3	0.056	0.142	0.011	-0.022	-0.04	-0.12	0.019	0.041	0.019	0.02	-0.074	-0.112	0.068	0	-0.004	-0.022	0.023
TUBGCP2 isoform 4 (UniProt Q9BSJ2)	0.036	-0.048	0.012	0.025	0.014	-0.005	-0.029	-0.014	0.004	-0.041	-0.001	0.042	-0.007	-0.016	-0.006	0.011	-0.023	0.035	0.048	-0.017
TRADD (UniProt Q15628)	0.053	0.258 (active)	0.03	-0.224	0.009	-0.013	0.251	0.029	0.076	0.033	0.013	0.017	-0.005	-0.012	-0.018	-0.015	-0.001	0.017	0.021	0.019
TRIM25 (UniProt Q14258)	-0.01	-0.024	0.028	-0.004	-0.028	0.032	0.008	0.064	0.021	-0.009	-0.001	-0.001	-0.013	0.055	-0.011	-0.002	-0.005	0.005	0.004	0.006
TRMT12 (UniProt Q53H54)	0.065	0.01	0.018	0.058	-0.044	0.106	-0.047	-0.064	0.07	-0.03	-0.083	-0.009	0.094	0.063	-0.018	-0.081	-0.048	0.036	0.033	-0.031
UBE4A isoform 2 (UniProt Q14139)	0.031	0.091	0.023	0.013	-0.023	-0.021	-0.082	-0.028	0.035	0.004	-0.025	0.018	0.038	-0.038	-0.023	0.03	0.019	-0.009	0.034	-0.009
TOX4 (UniProt O94842)	-0.016	-0.025	0.049	0.037	-0.052	0.04	-0.003	-0.014	0.053	-0.025	-0.009	0.054	0.009	-0.034	-0.008	0.024	-0.002	0.033	0.023	0.006
TMEM70 (UniProt Q9BUB7)	-0.018	-0.003	-0.106	0.03	0.038	-0.073	0.011	0.006	-0.028	0.086	0.001	-0.026	0.012	-0.063	-0.002	-0.01	0.01	0.103	0.058	0.003
TCAF2 (UniProt A6NFQ2)	-0.006	-0.218	-0.003	-0.059	-0.038	-0.027	-0.033	-0.022	-0.047	-0.005	0.009	-0.009	0.078	-0.017	0.013	0.022	0.055	-0.005	-0.021	0.063
TRNAU1AP (UniProt Q9NX07)	0.019	0.083	-0.037	0.114	0.038	-0.028	-0.31	-0.071	0.015	-0.005	-0.013	-0.212	0.07	-0.045	0.039	-0.008	0.02	-0.035	0.034	0.021
